Rows were chosen to be rich in hits. Some 3.7% of all compounds tested hit in one or more screens of this group.
GALC G270D up – A Novel Cell-Based Assay to Identify Small Molecules for B -Galactocerebrosidase; P54803; 145M-Twi-hGALC-G270D cells (Twitcher mouse brain line with human GALC G270D), HMU-beta-Gal fluorescence, 48 h; Potency, µM (titrated, usually from 57.5 µM), usual class: activators; 45,000 compounds, 0.1% hits; AID 1159614, 2016; note: nearly all actives have a fitted effect of over 65% in size
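Brain-derived Twitcher mouse 145M-Twi cells stably expressing human GALC-G270D or wild-type GALC, treated live, then residual GALC activity read by fluorescence of HMU-b-Gal substrate (0.1 mM final) in citrate-phosphate buffer pH 5.2 with sodium taurocholate. Signal increase indicates enhancement.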
HTT prom inh – Primary qHTS for Identification of Small Molecule Inhibitors of Huntingtin Promoter Activity; HEK293 HTT promoter firefly luciferase reporter, 24 h; Potency, µM (highest dose often 57.5 µM), usual class: inhibitors; 48,000 compounds, 0.93% hits; note: nearly all actives have a fitted effect of over 50% in size
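HEK293 cells carrying firefly luciferase reporters were seeded at 2,500 per well in Opti-MEM and cultured for 24 h. They were then treated with compounds at up to 57.5 uM final for 24 h at 37 degrees C before Dual-Glo luminescence readout.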
FH mod – Identification of activators of human fumarate hydratase by quantitative high-throughput screening. AID 1347055, 2019. 54,000 compounds, 0.22% hits. FH coupled MDH/diaphorase resazurin fluorescence, 15 min. Potency, µM (series often up to 79.9 µM), actives largely listed as inhibitors; note: the screen sought activators but most active calls are inhibition curves; nearly all actives have a fitted effect of over 45% in size
B2AR arrestin ag – qHTS assay of beta-arrestin-biased ligands of beta2-adrenergic receptor: NCGC Sytravon Library Screen. HTLA Tango cells, beta-arrestin recruitment, luciferase luminescence, 18 h. 44,000 tested, under 10 active. Potency, µM (top dose mostly 46.1 µM), hits mostly activators. Beta-2 adrenergic receptor (Homo sapiens), P07550
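Tango cells (recombinant beta2-AR, beta-arrestin, tTA-driven luciferase), 1500/well in DMEM 1% FBS, treated 18 h at 37 °C with compounds up to 46 µM; luciferin mix added, luminescence read after 15 min; %activity curves fitted and curve-classed.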
HTT-AS promoter – Primary qHTS for Identification of Small Molecule Activators of Huntingtin-Antisense Promoter Activity; HEK293 HTT-AS promoter firefly luciferase reporter, 24 h; response scale: percent change from vehicle, -100% = no light; 48,000 compounds, 0.24% hits; Potency, µM (series often up to 57.5 µM), hits mostly activators; note: nearly all actives have a fitted effect of over 55% in size
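HEK293 cells carrying firefly luciferase reporters were seeded at 2,500 per well in Opti-MEM and cultured for 24 h. They were then treated with compounds at up to 57.5 uM final for 24 h at 37 degrees C before Dual-Glo luminescence readout.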
GPR32 ag – qHTS for Agonists of Human Resolvin D1 Receptor DRV1. Probable G-protein coupled receptor 32 (Homo sapiens), O75388. CHO-K1 GPR32 beta-arrestin PathHunter luminescence, 90 min; zero percent set by DMSO-only wells. activation, % at 76.9 µM. 48,000 compounds, 2.5% hits. AID 1346428, 2018;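 active = activation of at least 60% and not above a set upper limit, about 1 call in 100 departs from these limits; inconclusive = activation of 40% to 60%, or above that upper limit; inactive = activation under 40%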
Target sequence (O75388 whole entry, looked up): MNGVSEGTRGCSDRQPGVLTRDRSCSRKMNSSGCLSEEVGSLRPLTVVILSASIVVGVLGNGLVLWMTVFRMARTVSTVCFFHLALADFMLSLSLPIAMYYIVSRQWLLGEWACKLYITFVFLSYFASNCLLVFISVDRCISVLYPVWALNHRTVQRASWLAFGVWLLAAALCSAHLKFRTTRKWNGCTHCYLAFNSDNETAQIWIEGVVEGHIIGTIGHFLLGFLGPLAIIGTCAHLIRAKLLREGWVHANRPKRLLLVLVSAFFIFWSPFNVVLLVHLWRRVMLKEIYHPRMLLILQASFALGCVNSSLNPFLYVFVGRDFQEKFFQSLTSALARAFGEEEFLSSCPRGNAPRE
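GPR32 activation in stably transfected CHO-K1 cells, detected as beta-arrestin recruitment by enzyme-fragment complementation. Compound exposure: 90 min, 37 °C.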
A number is an active result; n = inactive; u = inconclusive; x = no result shown; ! = not active in a repeat; [ ] = dose if it differs, or a comment. Unless noted, calls come from the whole dose curve; as a rule, active = well fitted curve in the direction sought with a large enough effect; inconclusive = small, poorly fitted or top-dose-only effect, or another doubt; inactive = no such curve, though single readings can be large; an effect the other way counts as inactive or inconclusive.

SMILES	GALC G270D up	HTT prom inh	FH mod	B2AR arrestin ag	HTT-AS promoter	GPR32 ag
CCN(CCCNC(=O)c1cc2c(Cl)nc3ccccc3c2s1)Cc1ccccc1	n	n	u	n	n	95
CCn1c(=O)cc(SCC(=O)NCc2ccc(C)cc2)c2ccccc21	n	n	n	n	n	69
C/C=C/C=C/C=C/C(=O)OC1C=C(C=O)C(O)(C(=O)O)C2(C)CCCC(C)(C)C12 (stereo unspecified)	x	x	n	x	x	x
CCOCCCN1C(=O)c2[nH]nc(-c3ccccc3O)c2C1c1ccc(CC)cc1 (stereo unspecified)	n	u	n	7.1µM	n	n
Cn1nnnc1SCCCNCc1ccccc1OCc1ccccc1Cl	n	14µM	n	n	n	n
CN1CC[C@@H](c2c(O)cc(O)c3c(=O)cc(-c4ccccc4Cl)oc23)[C@@H](O)C1	x	u	n	x	u	x
CCn1c(=O)sc2cc(NS(=O)(=O)c3ccc(C)cc3)ccc21	n	u	n	n	n	61
CCCNCC(O)COc1ccccc1C(=O)CCc1ccccc1 (stereo unspecified)	n	n	n	x	n	87!
COc1cccc(N2CCN(C(=O)c3ccc4nc(N5CCC(C)CC5)sc4c3)CC2)c1	n	u	n	n	n	n
Cc1ccccc1-c1nc(CN2CCCC(C(=O)NCc3ccc(Cl)cc3)C2)c(C)o1 (stereo unspecified)	n	n	n	n	n	n
CC(=O)OC1C(O)C(C)=C(CCC(C)CC(=O)O)C2(C)CCCC(C)(C)C12 (stereo unspecified)	x	x	n	x	x	x
O=C(Nc1cccc(Cl)c1)C1CCCN(c2ncnc3c2nc2n3CCCCC2)C1 (stereo unspecified)	n	n	n	n	n	67
O=C(Nc1onc2c1CCCC2)c1ccc(Cl)cc1	n	n	n	n	u	n
CCOc1ccc(NC(=O)c2ccc(F)c(S(=O)(=O)N(CC)Cc3ccccc3)c2)cc1	n	2µM	n	n	n	n
COc1ccc(-c2ccc3c(N)c(C(=O)Nc4ccc(C)cc4C)sc3n2)cc1OC	n	u	n	n	n	n
COC1(c2sc3c(N4CCOCC4)nc(-c4cnc(N)nc4)nc3c2C)COC1	x	x	n	x	x	x
Cc1ccc(Nc2c(-c3ccc(O)cc3)nc3cccc(C)n23)cc1	n	n	n	n	n	117
O=C(Nc1ccc(Oc2ccccc2)cc1)c1ccc(F)c(S(=O)(=O)N2CCN(c3cccc(Cl)c3)CC2)c1	n	u	n	n	n	n
C=CCc1ccccc1OCCSc1nc(-c2cccs2)nc2cc(=O)[nH]n12	x	x	x	n	x	86
Cc1ccc(Nc2nc(N)nc(CSc3nc4ccccc4s3)n2)cc1	n	n	n	n	n	83
CC(=O)NCc1cccc(OC[C@@H](O)CNCCc2ccc(NS(=O)(=O)c3ccccc3)cc2)c1	x	x	n	x	x	x
CCCCOC(=O)NC(=O)C1c2ccccc2Oc2ccccc21	x	x	n	x	x	x
O=c1cc(-c2ccccc2)oc2ccccc12	n	n	n	x	u	62
Cc1ccccc1Nc1c(-c2cccnc2)nc2cccc(C)n12	n	u	n	n	n	n
CCCSc1nnc2n(-c3ccc(OC)cc3)c(=O)c3c4c(sc3n12)COC(C(C)C)C4 (stereo unspecified)	n	n	n	n	n	n
SMILES	GALC G270D up	HTT prom inh	FH mod	B2AR arrestin ag	HTT-AS promoter	GPR32 ag
CCCN1C[C@H](CSC)C[C@@H]2c3cccc4[nH]cc(c34)C[C@H]21	n	n	n	x	n	79!
COc1ccc(-n2c(-c3ccco3)nc3c(cnn3-c3ccc(Cl)cc3)c2=O)cc1	n	35µM	n	n	n	n
CCn1c(=O)c(-c2ccn[nH]2)cc2c(C)nc(N)nc21	x	x	n	x	x	x
CCN(CCCNC(=O)CSc1cc(=O)n(C)c2ccccc12)c1ccccc1	n	n	n	n	n	n
CC1(C(=O)O)CCCC2(C)C3CCC4CC3(CCC12)CC4(O)CO (stereo unspecified)	x	x	n	x	x	x
O=C(COc1ccccc1)NC1CC(=O)N(c2ccc3c(c2)OCCO3)C1 (stereo unspecified)	n	n	n	n	n	n
CC(C)(C[C@@](O)(Cc1cc2ccncc2[nH]1)C(F)(F)F)c1cc(F)ccc1O	x	x	n	x	x	x
Cc1ccc(NC(=O)Nc2cc(C(F)(F)F)ccc2F)cc1Nc1ccc2c(c1)NC(=O)/C2=C\c1ccc[nH]1	x	x	n	x	x	x
CCCCOc1ccc(C(=O)Nc2ccc3c(c2)N(C(C)=O)CCC3)cc1	n	4.5µM	n	n	n	n
COc1ccc(CCc2nc3c(C)c(-c4c(C)noc4C)c(C)cc3n2CCN2CCOCC2)cc1	x	x	n	x	x	x
Cc1cc(-n2c(C)nc3ccccc3c2=O)ccc1NC(=O)c1ccccc1[N+](=O)[O-]	n	n	n	n	n	94
CCCCOc1ccc(CC/C=C2\SC(=O)N(CCN)C2=O)cc1	x	x	n	x	x	x
COc1ccc(/C=C2\COc3ccc(C)cc3C2=O)cc1O	x	x	n	x	x	x
COc1ccc(OCC(=O)Nc2cc(-c3ccccc3F)nn2-c2ccccc2)cc1	n	n	n	n	n	91
CCOc1cc(CNCCSc2nnnn2C)cc(Cl)c1OCc1ccc(Cl)cc1	n	u	u	n	n	n
Cc1ccc(CCNC(=O)c2cc3ccccn3n2)cc1	x	x	x	n	x	111
O=C(Nc1ccccc1F)c1nc(SCc2ccccc2F)ncc1Cl	n	n	n	u	n	n
COc1ccc(NS(=O)(=O)c2ccc3c(c2)CC(C)N3C(=O)C2CCC2)cc1OC (stereo unspecified)	n	1.8µM	n	n	n	n
COc1cc(NS(=O)(=O)c2ccc3c(c2)CC(C)N3C(=O)C2CCC2)cc(OC)c1OC (stereo unspecified)	x	x	x	n	x	x
COc1ccccc1OCCSc1nc(-c2ccc(C(C)(C)C)cc2)nc2cc(=O)[nH]n12	x	x	x	n	x	65
N#C/C(=C\c1ccc(-c2cc(Cl)ccc2Cl)o1)C(=O)Nc1ccccc1C(=O)O	n	n	n	n	n	111
CC1=C2C(=O)C=C(CO[C@@H]3O[C@H](CO)[C@@H](O)[C@H](O)[C@H]3O)[C@@H]2[C@H]2OC(=O)[C@H](C)[C@@H]2[C@@H](O)C1	x	x	n	x	x	x
CCCc1c(OCCCCc2nn[nH]n2)ccc(C(C)=O)c1O	n	n	n	x	n	87
N#Cc1ccnc(Nc2cc(C3CCN(C4COC4)CC3)cc(N3CCC(F)(F)C3)n2)c1	x	x	n	x	x	x
CCCCc1ccc(C(=O)Nc2cc(-c3ccc(Cl)cc3)nn2-c2ccc(Cl)cc2)cc1	x	x	n	x	x	x
CCN(CCCNC(=O)CSc1cc(=O)n(CC)c2ccccc12)c1ccccc1	n	n	n	n	n	117
CCN(CCCNC(=O)c1cc2c(=O)n(C)c3ccccc3c2s1)Cc1ccccc1	n	n	n	n	n	n
